# From publication PMC11062922 (Nature Chemical Biology, 2023)
# Like-named read-outs stand apart in the source and are kept apart here.
# What was measured:
# Design in all cases: species or system human, MV4-11 + K-562 + COLO205 + SK-N-BE2 + OVCAR-8
# [1] = system: ACVR1B; conditions: read-out: apparent Kd, n = 1
# [2] = system: ACVR1; conditions: read-out: apparent Kd; compound concentrations: 100 nM and 1000 nM (sheet 'Samples'), CATDS: 0.77187058261615105; n = 1
# [3] = system: ACVR2B; conditions: read-out: apparent Kd, compound concentrations: 100 nM and 1000 nM (sheet 'Samples'), n = 1
# [4] = system: ADRBK1; conditions: read-out: apparent Kd; compound concentrations: 100 nM and 1000 nM (sheet 'Samples'), CATDS: 7.2370560484510002E-2; n = 1
# [5] = system: BMPR1A; conditions: read-out: apparent Kd; compound concentrations: 100 nM and 1000 nM (sheet 'Samples'), CATDS: 0.17247820312197201; n = 1
# [6] = system: BMPR1B; conditions: read-out: apparent Kd; compound concentrations: 100 nM and 1000 nM (sheet 'Samples'), CATDS: 0.14495542747652801; n = 1
# [7] = system: RIPK2; conditions: read-out: apparent Kd, compound concentrations: 100 nM and 1000 nM (sheet 'Samples'), n = 1
# [8] = system: TGFBR1; conditions: read-out: apparent Kd, compound concentrations: 100 nM and 1000 nM (sheet 'Samples'), n = 1
# [9] = system: ZAK; conditions: read-out: apparent Kd; compound concentrations: 100 nM and 1000 nM (sheet 'Samples'), CATDS: 6.5320579429353404E-2; n = 1
# [10] = system: ADCK3; conditions: read-out: apparent Kd; compound concentrations: 100 nM and 1000 nM (sheet 'Samples'), CATDS: 4.7719442951788302E-2; n = 1
# [11] = system: BCR; conditions: read-out: apparent Kd; compound concentrations: 100 nM and 1000 nM (sheet 'Samples'), CATDS: 9.2768545935790703E-2; n = 1
# [12] = system: CSNK1G1; conditions: read-out: apparent Kd; compound concentrations: 100 nM and 1000 nM (sheet 'Samples'), CATDS: 3.1181891791675201E-2; n = 1
# [13] = system: DCTPP1; conditions: read-out: apparent Kd; compound concentrations: 100 nM and 1000 nM (sheet 'Samples'), CATDS: 3.3773682420650999E-2; n = 1
# [14] = system: DDR1; conditions: read-out: apparent Kd; compound concentrations: 100 nM and 1000 nM (sheet 'Samples'), CATDS: 4.4560789756538197E-2; n = 1
# [15] = system: FLT4; conditions: read-out: apparent Kd; compound concentrations: 100 nM and 1000 nM (sheet 'Samples'), CATDS: 0.117719858007404; n = 1
# [16] = system: GAK; conditions: read-out: apparent Kd; compound concentrations: 100 nM and 1000 nM (sheet 'Samples'), CATDS: 0.134261211287381; n = 1
# [17] = system: MAPK14; conditions: read-out: apparent Kd, n = 1
# [18] = system: MAPKAPK2; conditions: read-out: apparent Kd, n = 1
# [19] = system: PDGFRB; conditions: read-out: apparent Kd; compound concentrations: 100 nM and 1000 nM (sheet 'Samples'), CATDS: 3.2777041424413303E-2; n = 1
# [20] = system: PIK3CD; conditions: read-out: apparent Kd; compound concentrations: 100 nM and 1000 nM (sheet 'Samples'), CATDS: 7.8466162037350698E-2; n = 1
# [21] = system: PIM2; conditions: read-out: apparent Kd; compound concentrations: 100 nM and 1000 nM (sheet 'Samples'), CATDS: 3.2827495568097498E-2; n = 1
# [22] = system: PRKAG1; conditions: read-out: apparent Kd; compound concentrations: 100 nM and 1000 nM (sheet 'Samples'), CATDS: 0.117727250561146; n = 1
# [23] = system: RET; conditions: read-out: apparent Kd; compound concentrations: 100 nM and 1000 nM (sheet 'Samples'), CATDS: 0.121628255608471; n = 1
# [24] = system: RIPK3; conditions: read-out: apparent Kd; compound concentrations: 100 nM and 1000 nM (sheet 'Samples'), CATDS: 3.5551158882109302E-2; n = 1
# [25] = system: SLK; conditions: read-out: apparent Kd; compound concentrations: 100 nM and 1000 nM (sheet 'Samples'), CATDS: 3.3864807637991101E-2; n = 1
# [26] = system: STK10; conditions: read-out: apparent Kd; compound concentrations: 100 nM and 1000 nM (sheet 'Samples'), CATDS: 3.2932221087981599E-2; n = 1
# [27] = system: CLK1; conditions: read-out: apparent Kd; compound concentrations:100 nM and 1000 nM (sheet 'Samples'); n = 1
# [28] = system: CLK4; conditions: read-out: apparent Kd; compound concentrations:100 nM and 1000 nM (sheet 'Samples'); n = 1
# [29] = system: CSNK1E; conditions: read-out: apparent Kd, n = 1
# [30] = system: DYRK1A; conditions: read-out: apparent Kd; compound concentrations:100 nM and 1000 nM (sheet 'Samples'); n = 1
# [31] = system: ILK; conditions: read-out: apparent Kd, n = 1
# [32] = system: MAP2K1; conditions: read-out: apparent Kd; compound concentrations:100 nM and 1000 nM (sheet 'Samples'); n = 1
# [33] = system: MAP2K2; conditions: read-out: apparent Kd; compound concentrations:100 nM and 1000 nM (sheet 'Samples'); n = 1
# [34] = system: NNT; conditions: read-out: apparent Kd; compound concentrations:100 nM and 1000 nM (sheet 'Samples'); n = 1
# [35] = system: PIP4K2C; conditions: read-out: apparent Kd; compound concentrations:100 nM and 1000 nM (sheet 'Samples'); n = 1
# [36] = system: STK26; conditions: read-out: apparent Kd; compound concentrations:100 nM and 1000 nM (sheet 'Samples'); n = 1
# [37] = system: AGPS; conditions: read-out: apparent Kd; compound concentrations: 100 nM and 1000 nM (sheet 'Samples'), CATDS: 9.4477869255485902E-2; n = 1
# [38] = system: CSNK1D; conditions: read-out: apparent Kd; compound concentrations: 100 nM and 1000 nM (sheet 'Samples'), CATDS: 0.11827296398223; n = 1
# [39] = system: MDN1; conditions: read-out: apparent Kd; compound concentrations: 100 nM and 1000 nM (sheet 'Samples'), CATDS: 9.4286494514119495E-2; n = 1
# [40] = system: TESK2; conditions: read-out: apparent Kd; compound concentrations: 100 nM and 1000 nM (sheet 'Samples'), CATDS: 9.9817052034954598E-2; n = 1
# [41] = compound concentrations:100 nM and 1000 nM (sheet 'Samples')
structure (smiles),measurement,setting,value
COc1cc(-c2cncc(-c3cnn(C4CCNCC4)c3)c2)cc(OC)c1OC [K05908],potency estimated from few doses,"[1]; compound concentrations: 100 nM and 1000 nM (sheet 'Samples'), CATDS: 0.127263158539664",93.1 nM
same,potency estimated from few doses,[2],1.97 nM
same,potency estimated from few doses,[3]; CATDS: 7.0258773018851195E-2,1360 nM
same,potency estimated from few doses,[4],1110 nM
same,potency estimated from few doses,[5],42.3 nM
same,potency estimated from few doses,[6],65 nM
same,potency estimated from few doses,[7]; CATDS: 0.16221198549174301,49 nM
same,potency estimated from few doses,[8]; CATDS: 0.103891234408396,181 nM
same,potency estimated from few doses,[9],2410 nM
Cl.c1ccc(-c2ccc3c(Nc4ccc5[nH]ccc5c4)ccnc3c2)nc1 [GW440138A],potency estimated from few doses,"[1]; compound concentrations: 100 nM and 1000 nM (sheet 'Samples'), CATDS: 4.6786491220556801E-2",481 nM
same,potency estimated from few doses,[3]; CATDS: 8.2353092384730597E-2,119 nM
same,potency estimated from few doses,[10],453 nM
same,potency estimated from few doses,[11],94.2 nM
same,potency estimated from few doses,[12],2210 nM
same,potency estimated from few doses,[13],1520 nM
same,potency estimated from few doses,[14],558 nM
same,potency estimated from few doses,[15],62.1 nM
same,potency estimated from few doses,[16],50.4 nM
same,potency estimated from few doses,"[17]; compound concentrations: 100 nM and 1000 nM (sheet 'Samples'), CATDS: 3.4656065329692502E-2",1360 nM
same,potency estimated from few doses,"[18]; compound concentrations: 100 nM and 1000 nM (sheet 'Samples'), CATDS: 3.6359622105698597E-2",1130 nM
same,potency estimated from few doses,[19],1740 nM
same,potency estimated from few doses,[20],131 nM
same,potency estimated from few doses,[21],1730 nM
same,potency estimated from few doses,[22],62.1 nM
same,potency estimated from few doses,[23],58.9 nM
same,potency estimated from few doses,[7]; CATDS: 9.1819090008616905E-2,96 nM
same,potency estimated from few doses,[24],1230 nM
same,potency estimated from few doses,[25],1500 nM
same,potency estimated from few doses,[26],1700 nM
same,potency estimated from few doses,[8]; CATDS: 3.3353996137348303E-2,1610 nM
Nc1nc(-c2ccc(F)cc2)c(-c2ccc3ncccc3n2)s1 [GW785804X],potency estimated from few doses,[1]; [41],57.9 nM
same,potency estimated from few doses,[27],997 nM
same,potency estimated from few doses,[28],1100 nM
same,potency estimated from few doses,[29]; [41],2400 nM
same,potency estimated from few doses,[30],1970 nM
same,potency estimated from few doses,[31]; [41],2080 nM
same,potency estimated from few doses,[32],1910 nM
same,potency estimated from few doses,[33],2060 nM
same,potency estimated from few doses,[17]; [41],567 nM
same,potency estimated from few doses,[18]; [41],1410 nM
same,potency estimated from few doses,[34],164 nM
same,potency estimated from few doses,[35],2210 nM
same,potency estimated from few doses,[36],2330 nM
CN1CCN(CCCNc2nccc(-c3c(-c4ccc(F)cc4)nn4cc(C(F)(F)F)ccc34)n2)CC1 [GW621581X],potency estimated from few doses,"[1]; compound concentrations: 100 nM and 1000 nM (sheet 'Samples'), CATDS: 0.17734677143715399",667 nM
same,potency estimated from few doses,[37],2190 nM
same,potency estimated from few doses,[38],1330 nM
same,potency estimated from few doses,"[29]; compound concentrations: 100 nM and 1000 nM (sheet 'Samples'), CATDS: 9.3377022470402096E-2",2250 nM
same,potency estimated from few doses,"[31]; compound concentrations: 100 nM and 1000 nM (sheet 'Samples'), CATDS: 9.8525851125826097E-2",1970 nM
same,potency estimated from few doses,"[17]; compound concentrations: 100 nM and 1000 nM (sheet 'Samples'), CATDS: 0.13638952707170801",1020 nM
same,potency estimated from few doses,"[18]; compound concentrations: 100 nM and 1000 nM (sheet 'Samples'), CATDS: 0.13321456142161001",1070 nM
same,potency estimated from few doses,[39],2200 nM
same,potency estimated from few doses,[40],1910 nM
